The text below walks through data of PubChem BioAssay.

Active and inactive are the calls of the source. Unless noted, no rule for the calls is given here.

Experiment [1] in a line: compound effects on lung adenocarcinoma cell viability – A549, calcein-AM fluorescence, 48 h, basal, profiling panel (AID 1162). Also: test concentration not given here. The conditions noted are these: higher = more signal.
Experiment [2] can be described thus: compound effects on differentiated 3T3-L1 adipocyte viability – cell-based, 3T3-L1 adipocytes, calcein-AM fluorescence, 48 h, basal, profiling panel (AID 1163). Also: test concentration not given here. The conditions noted are these: 3T3-L1 adipocytes viability, higher = more signal.
Experiment [3] can be described thus: compound effects on hepatocellular carcinoma cell viability – HepG2, calcein-AM fluorescence, 48 h, basal, profiling panel (AID 1164). Also: test concentration not given here. The note with it: higher = more signal.
Experiment [4] in a line: compound effects on multiple myeloma cell viability – MM1S, calcein-AM fluorescence, 48 h, basal, profiling panel (AID 1165). Also: test concentration not given here. The conditions noted are these: higher = more signal.
Experiment [5] is described as follows: calcein-AM signal in unstimulated myeloma cells – cell-based, calcein-AM fluorescence, 48 h, PK04 Diversity Set, profiling panel (AID 1166).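 Also: cells grown under basal conditions without added stimulus; test concentration not given here.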 The note with it: RPMI8226 myeloma viability, higher = more signal.
A short description of experiment [6]: JC-1 mitochondrial signal, unstimulated HepG2 cells – cell-based, JC-1 fluorescence, 24 h, 100 nL compound, profiling panel (AID 1167). Also: test concentration not given here. The note with it: HepG2 mitochondrial potential, higher = more signal.
The nature of experiment [7]: JC-1 mitochondrial signal, unstimulated adipocytes – cell-based, JC-1 fluorescence, 3T3-L1 adipocytes, 24 h, 100 nL compound, profiling panel (AID 1168). Also: test concentration not given here. The note with it: JC-1 mitochondrial fluorescence, higher = more signal, called active from +8 up or from −8 down.
Experiment [8] can be described thus: JC-1 mitochondrial signal, unstimulated myeloma cells – cell-based, JC-1 fluorescence, RPMI8226, 24 h, 100 nL compound, profiling panel (AID 1169). Also: test concentration not given here. The conditions noted are these: JC-1 mitochondrial potential fluorescence, higher = more signal.
Experiment [9] can be described thus: JC-1 mitochondrial signal, unstimulated MM1S myeloma – cell-based, JC-1 fluorescence, 24 h, 100 nL compound, profiling panel (AID 1170). Also: test concentration not given here. The conditions noted are these: MM1S mitochondrial potential, higher = more signal.
Experiment [10] is described as follows: resazurin metabolic signal in A549 cells – cell-based, resazurin fluorescence, 24 h, PK04 Diversity Set, profiling panel (AID 1171). Also: test concentration not given here. The note with it: A549 viability, higher = more signal, called active from +8 up or from −8 down. (In general: Alamar Blue is a resazurin reagent that responds to reducing activity.)
Experiment [11] in a line: resazurin metabolic signal in HepG2 cells – cell-based, resazurin fluorescence, 24 h, PK04 Diversity Set, profiling panel (AID 1172). Also: test concentration not given here. The note with it: HepG2 viability, higher = more signal.
A short description of experiment [12]: budding yeast growth changes without added modifier – OD600, strain BY4716, 24 h, basal condition, primary screen (AID 1173). The conditions noted are these: S. cerevisiae BY4716 growth, OD600, 24 h; higher = more signal, called active from +8 up or from −8 down.
Experiment [13] can be described thus: viability profiling in MM1S myeloma cells – cell-based, resazurin fluorescence, basal, 24 h, PK04 Diversity Set, profiling panel (AID 1174). Also: test concentration not given here. The conditions noted are these: higher = more signal, called active from +8 up or from −8 down.
The target in experiment [14] is Dihydroorotate dehydrogenase (quinone), mitochondrial (Plasmodium falciparum (isolate 3D7)) (UniProt Q08210). Description: inhibition of P. falciparum DHODH – biochemical, C-terminal His tag, absorbance 600 nm, primary screen (AID 1175).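 Also: recombinant parasite enzyme with a five histidine tag at its C terminus; test concentration not given here.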 The conditions noted are these: PfDHODH enzyme, DCIP absorbance 600 nm; higher = more signal, called active from +8 up or from −8 down.
Chain of Dihydroorotate dehydrogenase (quinone), mitochondrial (Plasmodium falciparum (isolate 3D7)) (Q08210 whole entry, looked up): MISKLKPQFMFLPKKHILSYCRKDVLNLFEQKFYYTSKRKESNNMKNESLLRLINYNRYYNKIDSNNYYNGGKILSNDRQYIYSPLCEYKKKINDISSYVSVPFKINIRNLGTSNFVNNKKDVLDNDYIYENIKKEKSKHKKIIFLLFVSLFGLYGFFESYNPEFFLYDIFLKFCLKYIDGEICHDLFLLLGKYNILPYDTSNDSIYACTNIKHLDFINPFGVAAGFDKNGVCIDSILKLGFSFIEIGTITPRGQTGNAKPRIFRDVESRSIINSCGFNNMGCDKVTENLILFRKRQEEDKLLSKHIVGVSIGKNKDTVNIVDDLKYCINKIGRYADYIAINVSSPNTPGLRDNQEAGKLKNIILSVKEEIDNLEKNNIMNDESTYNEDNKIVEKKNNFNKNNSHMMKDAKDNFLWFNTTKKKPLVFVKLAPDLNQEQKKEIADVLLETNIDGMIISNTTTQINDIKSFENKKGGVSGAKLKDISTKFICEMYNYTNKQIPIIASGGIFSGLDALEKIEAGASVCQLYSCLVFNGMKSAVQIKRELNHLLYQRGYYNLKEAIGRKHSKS

The nature of experiment [15]: inhibition of PAO1 biofilm formation – strain PAO1, LB-PBS medium, absorbance 600 nm, primary screen (AID 1176). Also: test concentration not given here. The note with it: P. aeruginosa PAO1 growth/biofilm, A600, 12 h; higher = more signal.
A short description of experiment [16]: growth modulation of vineyard yeast isolate – strain RM11-1a, OD600, basal, 24 h, primary screen (AID 1177).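 Also: cultures grown under basal conditions with no added stressor; test concentration not given here.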 The note with it: S. cerevisiae RM11-1a growth, OD600, 24 h; higher = more signal, called active from +8 up or from −8 down.
Experiment [17] is described as follows: growth of efflux-deficient E. coli DRC39 – strain DRC39, OD650, 24 h, E. coli filamentation inducers, primary screen (AID 1178).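 Also: growth measured as culture turbidity by optical density at 650 nm; test concentration not given here.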 The note with it: E. coli DRC39 acrAB, higher = more signal, called active from +8 up or from −8 down.
Experiment [18] is described as follows: growth of efflux-deficient E. coli DRC39 – strain DRC39, OD650, 48 h, E. coli filamentation inducers, primary screen (AID 1179).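 Also: screen aims at cell division blockers that make cells filament.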 The conditions noted are these: E. coli DRC39 delta-acrAB growth, higher = more signal, called active from +8 up or from −8 down.
A short description of experiment [19]: viability profiling in RPMI8226 myeloma cells – cell-based, resazurin fluorescence, basal, 24 h, PK04 Diversity Set, profiling panel (AID 1180).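 Also: RPMI8826 multiple myeloma cell line at 5000 cells per well; test concentration not given here.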 The note with it: higher = more signal.
The target of experiment [20] is E3 ubiquitin-protein ligase XIAP (Homo sapiens) (UniProt P98170). Description: small molecules binding XIAP protein – biophysical, small-molecule microarray, fluorescence 635 nm, primary screen (AID 1181).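 Also: score merges 667 nm emission and signal to noise over triplicate slides.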 The note with it: higher = more signal.
Chain of E3 ubiquitin-protein ligase XIAP (Homo sapiens) (P98170 whole entry, looked up): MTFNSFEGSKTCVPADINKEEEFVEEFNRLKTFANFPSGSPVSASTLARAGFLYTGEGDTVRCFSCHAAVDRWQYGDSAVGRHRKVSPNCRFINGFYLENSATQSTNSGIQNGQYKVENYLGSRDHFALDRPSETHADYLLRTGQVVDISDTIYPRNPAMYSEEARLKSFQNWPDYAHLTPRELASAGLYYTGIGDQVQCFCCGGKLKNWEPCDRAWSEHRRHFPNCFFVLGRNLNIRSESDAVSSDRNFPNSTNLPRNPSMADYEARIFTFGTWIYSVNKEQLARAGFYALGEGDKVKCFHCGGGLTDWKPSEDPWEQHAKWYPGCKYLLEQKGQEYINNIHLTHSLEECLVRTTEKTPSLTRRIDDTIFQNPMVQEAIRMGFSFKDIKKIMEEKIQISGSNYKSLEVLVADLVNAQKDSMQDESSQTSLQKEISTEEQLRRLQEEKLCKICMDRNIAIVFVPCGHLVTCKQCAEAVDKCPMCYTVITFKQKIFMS

Regarding `CCN1C(=O)[C@H]2[C@H]3[C@H](O)[C@H](O)CC(=NOCC[C@@H]4C=C[C@H](OC(C)=O)[C@@H](COC(C)=O)O4)[C@@H]3CC[C@H]2C1=O`, the z-score in [1] is 1.03; in [2], -0.286; in experiment [3], -0.296; in experiment [4], 0.0566; in experiment [5] it was -0.727; in [6] it was -0.301. Further, the z-score is -0.132 (inactive) in experiment [7]; 0.572 in experiment [8]; -0.306 in [9]; -0.774 (inactive) in experiment [10]; -1.02 in experiment [11]; 0.508 (inactive) in experiment [12]. Besides, the z-score in experiment [13] is -1.85 (inactive); in experiment [15], 1.22 (inactive); in experiment [16], -0.183 (inactive); in experiment [17] it was 0.178 (inactive); in experiment [18] it was -0.0655 (inactive); in experiment [19] it was -1.05. Further, the results for the composite z-score in experiment [14] and in experiment [20] were -0.666 (inactive) and 0.134, respectively.

As for `CCOC(=O)[C@H](Cc1ccccc1)NC(=O)CCC1CC(OC(=O)NCc2cccc3ccccc23)CC2(CCCC(COC(=O)NCc3ccc4c(c3)OCO4)O2)O1` (stereo not given in full), the z-score is 0.664 in [1]; -0.171 in [2]; 0.78 in experiment [3]; 0.505 in [4]; -1.48 in [5]; 0.561 in experiment [6]. For the same molecule, the z-score in experiment [7] is 0.953 (inactive); in experiment [8], -0.675; in experiment [9] it was -0.239; in [10], -0.269 (inactive); in [11], -0.0973; in [12], -0.552 (inactive). In addition, the z-score in experiment [13] is -0.082 (inactive); in experiment [15] it was -0.373 (inactive); in [16] it was -0.131 (inactive); in experiment [17], 1.56 (inactive); in [18], 1.41 (inactive); in [19] it was 0.922. Besides, the composite z-score was -0.929 (inactive) in [14] and -0.209 in experiment [20].

For the molecule `COC(=O)[C@H](C)NC(=O)CCC1CC(OC(=O)NCCc2ccc(F)cc2)CC2(CCCC(COC(=O)NCCOc3ccccc3)O2)O1` (stereo not given in full), the z-score in experiment [1] was 0.401; in experiment [2], -0.506; in experiment [3], 0.696; in experiment [4], 0.546; in experiment [5], -0.475; in experiment [6] it was 1.17. The z-score in [7] was 0.00171 (inactive); in experiment [8], 0.606; in [9], -0.0736; in experiment [10] it was 0.579 (inactive); in [11], 0.0903; in experiment [12], 0.338 (inactive). Also, the z-score is 0.177 (inactive) in experiment [13]; -0.0326 (inactive) in experiment [15]; 0.127 (inactive) in experiment [16]; 0.289 (inactive) in [17]; -0.451 (inactive) in experiment [18]; -0.0199 in [19]. In addition, the composite z-score in experiment [14] was -0.361 (inactive); in experiment [20] it was -0.114.

With `CN1CCc2nc(-c3ccccc3)c(-c3ccccc3)cc2C1`, the z-score in experiment [1] was -0.244; in [2], 0.665; in [3], 0.135; in experiment [4], 0.33; in experiment [5] it was 0.455; in experiment [6], 0.25. Besides, the z-score in [7] is -0.53 (inactive); in [8], 0.344; in experiment [9], -0.201; in experiment [10], 0.752 (inactive); in [11] it was 0.713; in [12] it was 0.0367 (inactive). For the same molecule, the z-score was 0.476 (inactive) in [13]; -0.364 (inactive) in experiment [15]; 0.298 (inactive) in experiment [16]; 0.38 (inactive) in [17]; 0.105 (inactive) in [18]; 0.639 in [19]. For the same molecule, the composite z-score in [14] is -0.191 (inactive); in experiment [20] it was 0.0024.

On to `O=C(NN=C1C[C@@H](O)[C@@H](O)[C@@H]2[C@@H]3C(=O)N(c4ccc(F)cc4F)C(=O)[C@@H]3CC[C@H]12)OCc1ccccc1`, for which the z-score in [1] is -0.299; in experiment [2], -0.198; in experiment [3], -1.39; in experiment [4], -0.46; in experiment [5], 0.707; in experiment [6], 0.344. The z-score was 0.533 (inactive) in experiment [7]; 0.0563 in experiment [8]; -0.741 in experiment [9]; 1.88 (inactive) in experiment [10]; 2.08 in experiment [11]; -0.814 (inactive) in experiment [12]. The z-score in experiment [13] is 1.23 (inactive); in experiment [15], -0.258 (inactive); in experiment [16], -1.35 (inactive); in [17], 0.574 (inactive); in experiment [18] it was 0.573 (inactive); in experiment [19] it was 0.86. The values for the composite z-score in experiment [14] and in experiment [20] were -0.25 (inactive) and -0.152, respectively.

`C=CC[C@@H]1C=C[C@H](ON=CC[C@@H]2C=C[C@H](OC(C)=O)[C@@H](COC(C)=O)O2)[C@@H](CO)O1`: the z-score was 0.452 in experiment [1]; -0.5 in experiment [2]; 0.347 in [3]; 0.114 in [4]; -0.445 in [5]; 0.169 in [6]. Further, the z-score in [7] was -0.01 (inactive); in experiment [8], -0.131; in experiment [9] it was -0.838; in experiment [10] it was -0.286 (inactive); in [11] it was 0.083; in [12] it was 0.365 (inactive). Besides, the z-score was -1.23 (inactive) in experiment [13]; -0.242 (inactive) in experiment [15]; 0.879 (inactive) in experiment [16]; 0.879 (inactive) in [17]; 0.984 (inactive) in [18]; -0.687 in [19]. The composite z-score is -0.84 (inactive) in [14] and -0.158 in [20].

In the case of `OC[C@H]1O[C@H](C#Cc2ccccc2)C=C[C@@H]1O`, the z-score is -0.259 in [1]; 0.0466 in [2]; 0.457 in [3]; -3.41 in experiment [4]; -1.26 in [5]; 0.552 in experiment [6]. Also, the z-score in experiment [7] is -0.397 (inactive); in experiment [8] it was 0.607; in experiment [9], -0.673; in [10], -0.852 (inactive); in experiment [11], -0.0313; in experiment [12] it was -2.6 (inactive). Also, the z-score in experiment [13] is -0.323 (inactive); in [15] it was 0.298 (inactive); in experiment [16] it was -0.353 (inactive); in [17] it was 0.953 (inactive); in experiment [18], 0.626 (inactive); in experiment [19], 0.226. Further, the composite z-score is -0.249 (inactive) in experiment [14] and -0.184 in experiment [20].

As for `CCOC(=O)CCN1C(=O)[C@H]2[C@H]3[C@H](O)[C@H](O)CC(=NNC(=O)OCc4ccccc4)[C@H]3CC[C@H]2C1=O`, the z-score was 0.391 in [1]; 1.33 in experiment [2]; -0.222 in [3]; 0.357 in [4]; -0.0554 in [5]; -0.952 in experiment [6]. The z-score was -0.223 (inactive) in experiment [7]; -0.0449 in [8]; 0.435 in experiment [9]; -0.367 (inactive) in experiment [10]; -0.0842 in [11]; -0.712 (inactive) in experiment [12]. Moreover, the z-score in experiment [13] was -0.364 (inactive); in [15] it was 1.1 (inactive); in experiment [16] it was -1.26 (inactive); in experiment [17], -0.213 (inactive); in [18], -0.354 (inactive); in experiment [19], 0.0536. The composite z-score is -0.192 (inactive) in [14] and -0.163 in [20].
